Results published in PubChem BioAssay (NCI).
About 83,000 compounds went through this panel and 20% of them were active in at least one assay; those are over-represented in the sample as a whole.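 Step 1: grow cells in 96-well plates. Step 2: add test compound at a single concentration. Step 3: incubate 48 h. Step 4: record percent growth.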 Activity calls are given as the source filed them. Rule for the calls: active = growth percent below 10; inactive = the rest.

Key:
Assay in all cases: NCI-60 one-dose screen, 48 h (100 = growth as untreated, 0 = no growth, -100 = all killed)
Conditions in all cases: 10 µM unless noted
RPMI-8226 leukemia = tested on: RPMI-8226 leukemia
OVCAR-8 ovarian = tested on: OVCAR-8 ovarian
OVCAR-5 ovarian = tested on: OVCAR-5 ovarian
OVCAR-4 ovarian = tested on: OVCAR-4 ovarian
SK-OV-3 ovarian = tested on: SK-OV-3 ovarian
IGROV1 ovarian = tested on: IGROV1 ovarian
OVCAR-3 ovarian = tested on: OVCAR-3 ovarian
HS 578T breast = tested on: HS 578T breast
NCI/ADR-RES ovarian = tested on: NCI/ADR-RES ovarian

Measured: growth

CC[C@@H](C(=O)[C@@H](C)[C@@H](O)[C@H](C)[C@@H]1O[C@@H]([C@@H](CC)C(=O)O)CC[C@@H]1C)[C@H]1OC2(C=C[C@@H](O)[C@]3(CC[C@@](C)([C@H]4CC[C@](O)(CC)[C@H](C)O4)O3)O2)[C@H](C)C[C@@H]1C (some centres undefined)
inactive: OVCAR-8 ovarian 31.9% | OVCAR-5 ovarian 57.7% | OVCAR-4 ovarian 35.8% | SK-OV-3 ovarian 30.2% | IGROV1 ovarian 40.2% | OVCAR-3 ovarian 14.6% | HS 578T breast 30% | NCI/ADR-RES ovarian 29.6%
active: RPMI-8226 leukemia -36.1%

C=C(C)[C@@H]1CC[C@]2(C(N)=O)CC[C@]3(C)[C@H](CC[C@@H]4[C@@]5(C)C/C(=C/c6ccco6)C(=O)C(C)(C)[C@@H]5CC[C@]43C)[C@@H]12
inactive: RPMI-8226 leukemia 84.6% | OVCAR-8 ovarian 93.8% | OVCAR-5 ovarian 101% | OVCAR-4 ovarian 95.8% | SK-OV-3 ovarian 102% | IGROV1 ovarian 101% | OVCAR-3 ovarian 105% | HS 578T breast 95.3% | NCI/ADR-RES ovarian 96.6%

COc1cc(-c2nc(C(=O)NCC(=O)NO)nn2-c2ccc(Cl)cc2)cc(OC)c1OC
inactive: RPMI-8226 leukemia 105% | OVCAR-8 ovarian 98.5% | OVCAR-5 ovarian 93.3% | OVCAR-4 ovarian 105% | SK-OV-3 ovarian 93.3% | IGROV1 ovarian 112% | OVCAR-3 ovarian 103% | HS 578T breast 85.6% | NCI/ADR-RES ovarian 106%

CC(C)c1c(C(=O)c2ccccc2)c(-c2ccccc2)c(-c2ccc(F)cc2)n1CC[C@@H](O)C[C@@H](O)CC(=O)O
inactive: RPMI-8226 leukemia 67.1% | OVCAR-8 ovarian 49.6% | OVCAR-5 ovarian 88.2% | OVCAR-4 ovarian 87.5% | SK-OV-3 ovarian 84.5% | IGROV1 ovarian 39.5% | OVCAR-3 ovarian 83.9% | HS 578T breast 17.1% | NCI/ADR-RES ovarian 48.9%

Cc1ccc(C2Oc3ccccc3C3CC(c4cccs4)=NN32)cc1 (centres undefined)
inactive: RPMI-8226 leukemia 95.3% | OVCAR-8 ovarian 99.7% | OVCAR-5 ovarian 102% | OVCAR-4 ovarian 93.6% | SK-OV-3 ovarian 90.1% | IGROV1 ovarian 80.2% | OVCAR-3 ovarian 100% | HS 578T breast 86.7% | NCI/ADR-RES ovarian 96.6%

CCCCCCCCCCCCC[N+](C)(C)Cc1ccccc1
inactive: OVCAR-5 ovarian 24.9% | NCI/ADR-RES ovarian 90.2%
active: RPMI-8226 leukemia -50.9% | OVCAR-8 ovarian -30.5% | OVCAR-4 ovarian 8.67% | SK-OV-3 ovarian 4.31% | IGROV1 ovarian -49.9% | OVCAR-3 ovarian -61.1% | HS 578T breast -31.4%

CSc1nc(NCCN2CCOCC2)c(C#N)c(-c2cccc([N+](=O)[O-])c2)n1
inactive: RPMI-8226 leukemia 100% | OVCAR-8 ovarian 97.4% | OVCAR-5 ovarian 96.2% | OVCAR-4 ovarian 87.3% | SK-OV-3 ovarian 97.8% | IGROV1 ovarian 94.9% | OVCAR-3 ovarian 109% | HS 578T breast 97.9% | NCI/ADR-RES ovarian 95.7%

O=C(COc1cccc(/C=C2\COc3ccc(Cl)cc3C2=O)c1)c1ccc(Cl)cc1
inactive: OVCAR-8 ovarian 91.7% | OVCAR-5 ovarian 81.1% | OVCAR-4 ovarian 90.5% | SK-OV-3 ovarian 99% | IGROV1 ovarian 38.3% | OVCAR-3 ovarian 87.4% | HS 578T breast 72.3% | NCI/ADR-RES ovarian 84%
active: RPMI-8226 leukemia -11.4%

CC[C@@H]1O[C@H](O[C@@H](c2cnc[nH]2)[C@H](NC(=O)c2nc([C@H](CC(N)=O)NC[C@@H](N)C(N)=O)nc(N)c2C)C(=O)N[C@H](C)[C@H](O)[C@H](C)C(=O)N[C@@H](C(=O)NCCc2nc(-c3nc(C(=O)NCCCCN=C(N)N)cs3)cs2)[C@@H](C)O)[C@H](O[C@@H]2O[C@H](CO)[C@H](O)[C@H](OC(N)=O)[C@@H]2O)[C@H](C)[C@@H]1C
inactive: RPMI-8226 leukemia 73% | OVCAR-8 ovarian 47.2% | OVCAR-5 ovarian 59.5% | OVCAR-4 ovarian 85.6% | SK-OV-3 ovarian 41.8% | IGROV1 ovarian 45.5% | OVCAR-3 ovarian 60.8% | HS 578T breast 38.8% | NCI/ADR-RES ovarian 20.1%

COc1ccc(/C=C/C(=O)c2ccc(O)c(CN3CCN(c4cc5c(cc4F)c(=O)c(C(=O)O)cn5C4CC4)CC3)c2)cc1
inactive: OVCAR-8 ovarian 13.2% | OVCAR-5 ovarian 47.5% | OVCAR-4 ovarian 88.1% | SK-OV-3 ovarian 46.5% | IGROV1 ovarian 33.8% | OVCAR-3 ovarian 19.1% | HS 578T breast 35.4% | NCI/ADR-RES ovarian 43.1%
active: RPMI-8226 leukemia -3.49%

CC1=CC(=NN=c2cc(C)n([O-])c(C)c2)C=C(C)[N+]1=O
inactive: RPMI-8226 leukemia 67.4% | OVCAR-8 ovarian 86.2% | OVCAR-5 ovarian 110% | OVCAR-4 ovarian 78% | SK-OV-3 ovarian 111% | IGROV1 ovarian 89.2% | OVCAR-3 ovarian 110% | HS 578T breast 98.8% | NCI/ADR-RES ovarian 111%

Cc1nc(/N=C(\N)NC(=O)Nc2cccc([N+](=O)[O-])c2)sc1C
inactive: RPMI-8226 leukemia 74.3% | OVCAR-8 ovarian 100% | OVCAR-5 ovarian 91.5% | OVCAR-4 ovarian 88.6% | SK-OV-3 ovarian 101% | IGROV1 ovarian 76.1% | OVCAR-3 ovarian 95.9% | HS 578T breast 74.5% | NCI/ADR-RES ovarian 46.2%

COc1cc(CNc2oc(-c3ccccc3)c(-c3ccccc3)c2C#N)cc(CN2CCN(C)CC2)c1O
active: RPMI-8226 leukemia 2.73%
inactive: OVCAR-8 ovarian 94.5% | OVCAR-5 ovarian 63.8% | OVCAR-4 ovarian 55% | SK-OV-3 ovarian 95.9% | IGROV1 ovarian 71.2% | OVCAR-3 ovarian 80.2% | HS 578T breast 70.5% | NCI/ADR-RES ovarian 75.3%

COc1cccc(-c2nc3sccn3c2-c2ccnc(NCCCNS(=O)(=O)c3cccc(F)c3)c2)c1
active: RPMI-8226 leukemia -19.9% | NCI/ADR-RES ovarian 4.88%
inactive: OVCAR-8 ovarian 14.4% | OVCAR-5 ovarian 59.4% | OVCAR-4 ovarian 20.2% | SK-OV-3 ovarian 54.3% | OVCAR-3 ovarian 39.6% | HS 578T breast 57.7%

O=C(O)c1ccc(N=CC(=O)c2ccc(-c3ccccc3)cc2)cc1
inactive: RPMI-8226 leukemia 90.3% | OVCAR-8 ovarian 98.7% | OVCAR-5 ovarian 92.6% | OVCAR-4 ovarian 101% | SK-OV-3 ovarian 110% | IGROV1 ovarian 102% | OVCAR-3 ovarian 119% | HS 578T breast 88.9% | NCI/ADR-RES ovarian 94.9%

COc1ccc(-c2cc(NC(=O)Nc3ccc4ncsc4c3)no2)cc1
inactive: RPMI-8226 leukemia 92.6% | OVCAR-8 ovarian 102% | OVCAR-5 ovarian 98.6% | OVCAR-4 ovarian 96.2% | SK-OV-3 ovarian 118% | IGROV1 ovarian 107% | OVCAR-3 ovarian 114% | HS 578T breast 93.3% | NCI/ADR-RES ovarian 106%

CCCCCCN(CCCCCC)C(=N)c1ccnc2ccccc12
inactive: RPMI-8226 leukemia 50.2% | OVCAR-8 ovarian 71.7% | OVCAR-5 ovarian 77.4% | OVCAR-4 ovarian 67.6% | SK-OV-3 ovarian 92.4% | IGROV1 ovarian 65.9% | OVCAR-3 ovarian 69.3% | NCI/ADR-RES ovarian 65.1%

COc1ccc(S(=O)(=O)N2CC3(COC3)C2)cc1NC(=O)c1[nH]c(C)c2c1CCCCC2=O
inactive: RPMI-8226 leukemia 25.8% | OVCAR-8 ovarian 54.2% | OVCAR-5 ovarian 61.1% | OVCAR-4 ovarian 56.6% | SK-OV-3 ovarian 39.8% | IGROV1 ovarian 44% | OVCAR-3 ovarian 54.4% | HS 578T breast 26.7% | NCI/ADR-RES ovarian 91.1%

CCOC(=O)C(C)(C#N)C1C=CCCC1 (centres undefined)
inactive: RPMI-8226 leukemia 92.9% | OVCAR-8 ovarian 98.8% | OVCAR-5 ovarian 68.2% | OVCAR-4 ovarian 91.5% | SK-OV-3 ovarian 95.1% | IGROV1 ovarian 94.8% | OVCAR-3 ovarian 90.6% | HS 578T breast 84.1% | NCI/ADR-RES ovarian 91.9%

O=C(CCN1C(=O)/C(=C/c2ccc(Cl)cc2)SC1=S)NCCCN1CCOCC1
inactive: RPMI-8226 leukemia 103% | OVCAR-8 ovarian 92.4% | OVCAR-5 ovarian 103% | OVCAR-4 ovarian 102% | SK-OV-3 ovarian 88.2% | IGROV1 ovarian 110% | OVCAR-3 ovarian 105% | HS 578T breast 90.9% | NCI/ADR-RES ovarian 98.9%

N#Cc1c(N)n(CCNC(=O)c2ccccc2)c2nc3ccccc3nc12
inactive: RPMI-8226 leukemia 179% | OVCAR-8 ovarian 102% | OVCAR-5 ovarian 79% | OVCAR-4 ovarian 114% | SK-OV-3 ovarian 120% | IGROV1 ovarian 76.3% | OVCAR-3 ovarian 81.9% | HS 578T breast 179% | NCI/ADR-RES ovarian 87.7%

COc1cccc(-c2nn(C(C)(C)C)cc2-c2ccnc(NCCCNS(=O)(=O)c3ccc(C)cc3)c2)c1
inactive: RPMI-8226 leukemia 99.3% | OVCAR-8 ovarian 103% | OVCAR-5 ovarian 105% | OVCAR-4 ovarian 103% | SK-OV-3 ovarian 113% | IGROV1 ovarian 111% | OVCAR-3 ovarian 122% | HS 578T breast 103% | NCI/ADR-RES ovarian 98.4%

Cc1cc(N2CCCC2)nc(NC2CCCC(Nc3ccnc4cc(Cl)ccc34)C2)n1 (centres undefined)
active: RPMI-8226 leukemia -55.6% | OVCAR-8 ovarian -69.8% | OVCAR-5 ovarian -14.8% | SK-OV-3 ovarian -29% | IGROV1 ovarian -27.5% | OVCAR-3 ovarian -53.2% | HS 578T breast -41.6% | NCI/ADR-RES ovarian -10.1%
inactive: OVCAR-4 ovarian 17.1%

Cc1ccc(OC(=O)c2ccc(Cl)cc2)cc1
inactive: RPMI-8226 leukemia 92.4% | OVCAR-8 ovarian 96.7% | OVCAR-5 ovarian 97% | OVCAR-4 ovarian 79.8% | SK-OV-3 ovarian 116% | IGROV1 ovarian 116% | OVCAR-3 ovarian 99.9% | HS 578T breast 110% | NCI/ADR-RES ovarian 107%

COc1ccc(C(=O)COc2ccc(/C=C3\Oc4ccc(OC)cc4C3=O)cc2)cc1
inactive: RPMI-8226 leukemia 80.5% | OVCAR-8 ovarian 88% | OVCAR-5 ovarian 117% | OVCAR-4 ovarian 115% | SK-OV-3 ovarian 102% | OVCAR-3 ovarian 103% | HS 578T breast 97.3% | NCI/ADR-RES ovarian 109%

COc1cc2nc(N3CCCC3)nc(NCc3ccccc3)c2cc1OC
inactive: RPMI-8226 leukemia 12.7% | OVCAR-8 ovarian 78.9% | OVCAR-5 ovarian 80.4% | OVCAR-4 ovarian 57.2% | SK-OV-3 ovarian 96% | IGROV1 ovarian 90.4% | OVCAR-3 ovarian 68.1% | HS 578T breast 73.7% | NCI/ADR-RES ovarian 72.4%

CC(O)CN(CC(C)O)c1ccc2c(c1)Cc1cc([N+](=O)[O-])ccc1-2 (centres undefined)
inactive: RPMI-8226 leukemia 104% | OVCAR-8 ovarian 118% | OVCAR-5 ovarian 86.2% | OVCAR-4 ovarian 112% | SK-OV-3 ovarian 108% | IGROV1 ovarian 55.6% | OVCAR-3 ovarian 91.7% | HS 578T breast 95.8% | NCI/ADR-RES ovarian 92.9%

CC(C)(O)c1cn(CCCCN2C(=O)C(=O)c3ccccc32)nn1
inactive: RPMI-8226 leukemia 95.9% | OVCAR-8 ovarian 102% | OVCAR-5 ovarian 96.4% | OVCAR-4 ovarian 96.5% | SK-OV-3 ovarian 95.7% | IGROV1 ovarian 102% | OVCAR-3 ovarian 109% | HS 578T breast 99.6% | NCI/ADR-RES ovarian 99.9%
